Shown are actives, neighbours in structure and some others; about 18% of the full set was active somewhere.
TDP1 cell CPT = growth inhibition of DT40 Tdp1-/-;hTDP1 cells with camptothecin (screen for TDP1 inhibitors) | chicken DT40 Tdp1-/-;hTDP1 cells + 20 nM CPT, ATP luminescence, 48 h | Potency, µM (highest dose often 46.2 µM), usual class: inhibitors | 12% of 420,000 active; note: nearly all actives have a fitted effect of over 55% in size
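Cell growth measured by CellTiter-Glo luminescence after a minimum 48 h, 37 C compound exposure with 20 nM CPT in Tdp1-knockout DT40 cells stably expressing hTDP1, seeded 400/well; qHTS titration format.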
CtBP-E1A inh = inhibitors of CtBP/E1A interaction | AID 651724 | activity change, % (concentration not given with the values) | 0.49% of 340,000 active | AlphaScreen GST-E1A/His-CtBP binding, 1536-well; active compounds read low; in the data active = activity change below about -65%; inconclusive = mostly about -30% to -63%
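Homogeneous bead-based format: GST-tagged E1A captured on glutathione donor beads, His-tagged CtBP on nickel acceptor beads; compounds precede bead addition by 2 h at 37 °C.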
Six1-Eya2 inh = blocks human Six1 binding to Eya2. Q15475+O00167. AlphaScreen GST-Six1/His-Eya2 binding, biochemical; active compounds read low. 0.56% of 360,000 active. activity change, % (test concentration not listed); in the data active = activity change below about -65%; inconclusive = mostly about -30% to -63%
Target sequence (O00167 whole entry, looked up): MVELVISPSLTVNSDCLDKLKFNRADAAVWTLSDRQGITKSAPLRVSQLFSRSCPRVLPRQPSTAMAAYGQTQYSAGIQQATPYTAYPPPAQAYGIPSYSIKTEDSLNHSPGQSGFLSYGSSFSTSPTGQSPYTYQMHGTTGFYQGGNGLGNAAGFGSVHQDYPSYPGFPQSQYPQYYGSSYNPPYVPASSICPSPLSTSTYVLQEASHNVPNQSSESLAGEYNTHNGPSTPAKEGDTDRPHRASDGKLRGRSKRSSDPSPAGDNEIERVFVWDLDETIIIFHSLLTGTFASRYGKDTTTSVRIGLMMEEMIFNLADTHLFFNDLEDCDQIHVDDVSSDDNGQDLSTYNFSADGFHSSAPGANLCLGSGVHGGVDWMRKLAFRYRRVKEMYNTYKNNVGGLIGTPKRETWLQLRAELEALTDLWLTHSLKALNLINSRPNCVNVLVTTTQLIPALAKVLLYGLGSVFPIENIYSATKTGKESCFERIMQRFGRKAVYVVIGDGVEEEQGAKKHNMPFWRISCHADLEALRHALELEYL
Target sequence (Q15475 whole entry, looked up): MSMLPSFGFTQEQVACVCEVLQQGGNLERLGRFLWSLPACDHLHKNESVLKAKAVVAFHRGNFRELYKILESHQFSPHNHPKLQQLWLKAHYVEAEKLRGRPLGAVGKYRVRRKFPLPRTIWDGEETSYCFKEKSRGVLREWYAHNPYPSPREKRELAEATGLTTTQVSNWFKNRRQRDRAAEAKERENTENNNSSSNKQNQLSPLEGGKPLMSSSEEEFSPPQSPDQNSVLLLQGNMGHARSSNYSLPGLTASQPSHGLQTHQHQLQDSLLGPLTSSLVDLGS
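AlphaScreen with GST-Six1 and His-Eya2 (5X mix: 250 nM and 500 nM), glutathione donor and nickel acceptor beads; buffer 50 mM Tris pH 8.0, 300 mM NaCl, 1 mM TCEP; 1 h at 37 C in the dark.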
TDP1 block = blocks human tyrosyl-DNA phosphodiesterase 1. Q9NUW8. recombinant TDP1, AlphaScreen DNA substrate cleavage. Potency, µM (series often up to 130 µM), actives largely listed as inhibitors. 0.28% of 350,000 active. AID 485290; note: nearly all actives have a fitted effect of over 40% in size
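Tdp1 1 nM final; 15 min RT w/ cpd; substrate 15 nM, 5 min; beads 10 ug/ml, 10 min; AlphaScreen read. Neg ctrl: no enzyme.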
TDP1 cell noCPT = qHTS for Inhibitors of human tyrosyl-DNA phosphodiesterase 1 (TDP1): qHTS in cells in absence of CPT. DT40 Tdp1-/- hTDP1 cells, no CPT, ATP luminescence, 48 h. Potency, µM (highest dose often 46.2 µM), hits mostly inhibitors. 15% of 420,000 active. AID 686978, 2013; note: nearly all actives have a fitted effect of over 55% in size
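Chicken DT40 Tdp1-/- cells stably complemented with human TDP1 were seeded at 400 cells/well with DMSO in place of 20 nM camptothecin. After compound pinning, cells grew at least 48 hr at 37 °C; viability read by CellTiter-Glo luminescence.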
IL-1B inflam inh = inflammasome signaling inhibition, IL-1 beta readout. THP-1 LPS/ATP IL-1B secretion, AlphaLISA, 16 h; active compounds read low. activity change, % at 57.5 µM. 4.7% of 360,000 active. AID 743279; in the data active = activity change below about -50%; inconclusive = mostly about -30% to -49%
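THP-1 cells pretreated 1 hr with compounds (up to 57.5 uM final), then stimulated with LPS (250 ng/mL final) plus ATP (1.25 mM final); secreted IL-1B measured by AlphaLISA after 16 hr, decreased signal indicating inhibition.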
Hits are given with their value; n = inactive; u = inconclusive; x = no result given; [ ] = another dose, or the depositor's remark. Unless noted, calls come from the whole dose curve; as a rule, active = well fitted curve in the direction sought with a large enough effect; inconclusive = small, poorly fitted or top-dose-only effect, or another doubt; inactive = no such curve, though single readings can be large; an effect the other way counts as inactive or inconclusive.

SMILES | TDP1 cell CPT | CtBP-E1A inh | Six1-Eya2 inh | TDP1 block | TDP1 cell noCPT | IL-1B inflam inh
OCCN1CCN(C(=S)c2ccc(Cl)c(Cl)c2)CC1 | 18µM | n | u | n | 18µM | n
COc1cccc(C(=O)NCC2Cc3c(F)ccc(-c4ncccn4)c3O2)c1OC (stereo not given) | n[9.04 µM] | x | x | x | u | x
Cc1cc(F)ccc1S(=O)(=O)Nc1ccc(C(=O)N2CCCCCC2)cc1 | u | n | n | n | u | n
COc1cccc(C(=O)N2CCCN(C)CC2)c1OC | n | n | n | x | n | n
COC(=O)C1=CN(c2ccc(C)cc2)C(N)=C(C#N)C1c1ccc(OC)cc1 (stereo not given) | u | n | n | x | u | n
CSCCC(NC(=O)/C(=C/c1ccco1)NC(=O)c1ccco1)C(=O)O (stereo not given) | n | n | n | x | u | x
C=CCn1c(C)nnc1SCC(=O)c1[nH]c(C)c(C(C)=O)c1C | n | n | n | n | n | n
COCCN(CCOC)c1nc(C)nc2c1nc(-c1ccccc1)n2CCN1CCOCC1 | x | x | x | n | x | x
COc1ccc(NC(=O)CN(C)C(=O)/C=C/c2cn(-c3ccccc3)nc2-c2cccs2)cc1 | u | n | n | x | 18.4µM | n
CCOC(=O)c1c(NC(=O)c2cccc([N+](=O)[O-])c2C(=O)O)sc2c1CCCC2 | n | n | n | x | n | n
COC(=O)c1sccc1NC(=O)CNC(=O)c1ccccc1 | n | n | n | n | n | n
CC(SC(=S)N1CCOCC1)C(=O)O (stereo not given) | n | n | n | n | n | n
CC(C)C1OC(CCc2ccccc2)Cc2[nH][nH]c(=O)c21 (stereo not given) | n | n | n | x | 23µM | n
Cn1c(SCC(=O)NC(C)(C)C)nnc1-c1ccc(C(C)(C)C)cc1 | u | n | n | n | 23.1µM | n
CCc1ccc(CNC(=O)CCCN2C(=O)c3cccnc3Oc3ccc(Cl)cc32)cc1 | 20.6µM | x | x | n | 18.4µM | x
CCOC(=O)C1CCCN(S(=O)(=O)c2cc3c4c(c2)CCN4C(=O)CC3)C1 (stereo not given) | u | n | n | x | u | u
COc1ccc(CNCCC(c2ccc(F)cc2)c2ccc(OC(C)C)cc2)cc1OC (stereo not given) | 16µM | n | n | n | 15µM | -96
COc1cc(NC(=O)CSc2ccc(-c3ccco3)nn2)cc(OC)c1 | u | n | n | n | n | n
CCCCOC(=O)c1ccc(NC(=O)CSc2nnnn2C)cc1 | n | n | n | n | u | n
O=C1c2ccc3c4c(ccc(c24)C(=O)N1c1cccc(O)c1)C(=O)N(c1cccc(O)c1)C3=O | 4.1µM | n | n | x | 6.5µM | n
O=C(/C=C\c1cn(-c2ccccc2)nc1-c1ccc2c(c1)OCCO2)N1CCOCC1 | u | x | n | n | 10.3µM | n
Cc1cccc(N2CCN(C(=O)CCN3C(=O)C4C5C=CC(C5)C4C3=O)CC2C)c1 (stereo not given) | n | x | n | n | 26µM | n
Cc1[nH]c2ccccc2c1/C=N/NC(=O)c1cccs1 | u | x | n | n | n | n
Cc1cc(Nc2cccc(Cl)c2)n2ncnc2n1 | n | n | n | n | n | n
Cc1cc(OC(F)F)ccc1NC(=O)Nc1ccc([N+](=O)[O-])cc1 | 14.6µM | n | n | n | 18.4µM | u
COc1ccccc1Nc1nc(NCC(C)C)nc(N)c1[N+](=O)[O-] | u | n | n | n | 26µM | n
CCCCCC1CCC(C(=O)NNC(=S)NCC)CC1 (stereo not given) | 23µM | n | n | n | u | n
O=C(CCNc1ccc(Cl)c(C(F)(F)F)c1)c1ccco1 | 7.31µM | n | n | n | 9.2µM | n
O=[N+]([O-])c1cc(F)c2cccnc2c1O | 9.2µM | x | -87.9 | n | 7.31µM | n
Cc1c(/C=N/NC(=O)c2cccs2)c2ccccc2n1Cc1ccccc1Cl | 16µM | n | n | n | 21µM | n

Compound activity: PubChem, National Center for Advancing Translational Sciences (NCATS)
